Compound activity (PubChem)
Shiga toxin inh: Shiga toxin inhibition; Vero cells, Shiga toxin protein synthesis inhibition reporter; 290,000 tested, 9.2% active; inhibition, % at 38.7 µM; in the data active = inhibition mostly above about 28%, no sharp cut-off; inactive = mostly below about 43%; also: 0% is about no effect
Pf growth 48h: P. falciparum growth inhibition at 48 hours (one generation). P. falciparum luciferase growth in erythrocytes, 48 h. Potency, µM (top dose mostly 28.7 µM), without a hit: top-dose activity change, negative = inhibition, usual class: inhibitors. 310,000 tested, 5.9% active; also: potency is read from the fitted curve at half-maximal effect; % is scaled to controls: 0 for no effect and ±100 for the full control effect
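Erythrocytes infected with P. falciparum carrying an integrated firefly luciferase reporter (2% hematocrit, 0.1% parasitemia final) were exposed to compounds in RPMI 1640 with 0.5% Albumax at 37 C, 5% CO2. Growth inhibition was scored as reduced luminescence.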
Cycloheximide cs: counter-screen hit for Shiga toxin inhibitors, cycloheximide; 300,000 tested, 12% active; max response, %; AID 2314; cell reporter, cycloheximide protein synthesis inhibition counterscreen; in the data active = max response mostly above about 13%, no sharp cut-off; inactive = mostly below about 14%; also: read at 38.3 µM for the half of the compounds with a filed dose; 0% is about no effect
AMA1 RON2 block: AMA1-RON2 (P. falciparum) interaction inhibition | AID 720542 | AlphaScreen AMA1-biotinylated RON2 peptide binding | 360,000 tested, 0.2% active | Potency, µM (highest dose often 58.2 µM), for the others: at the top dose activity change, negative = inhibition, most hits filed as inhibitors;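 also: potency is read from the fitted curve at half-maximal effect; 0% = vehicle wells and -100% = peptide control; nearly all actives have a fitted effect of over 45% in size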
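AMA1 (3D7) with his tag at 25 nM final met compounds first, then biotinylated RON2 peptide at 25 nM; detection used donor plus acceptor beads, 10 µg/mL apiece, read by AlphaScreen after 30 min at room temperature.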
HCV inh: HCV inhibition; Huh7.5.1 HCVcc-Cre infection, luciferase reporter, 44 h; Potency, µM (top dose mostly 41.8 µM), for the others: top-dose activity change, negative = inhibition, actives largely listed as inhibitors; 340,000 tested, 3.4% active; also: potency is read from the fitted curve at half-maximal effect; % is scaled to controls: 0 for no effect and ±100 for the full control effect
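Luciferase read-out (15 sec integration) after a 15 min room-temperature substrate step quantifies HCVcc-Cre infection. Cells, 1,000 per well, had compound added 4 h post-plating, then virus at ~0.5 moi, and were cultured 44 h.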
Pf growth 96h: P. falciparum growth inhibition at 96 hours; P. falciparum luciferase reporter growth, 96 h; Potency, µM (doses to about 28.7 µM), without a hit: at the highest dose activity change, negative = inhibition, most hits filed as inhibitors; 320,000 tested, 6.9% active; AID 504834; also: potency is read from the fitted curve at half-maximal effect; % is scaled to controls: 0 for no effect and ±100 for the full control effect
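Plates of compound plus infected erythrocytes (2% hematocrit, 0.05% parasitemia final) incubate 96 hours, 37 C, 5% CO2. Detection reagent added; reduced luminescence from the parasites' luciferase reporter flags inhibition.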
The depositor's hits bear a star; ? = inconclusive; / = not tested or not shown; [ ] = dose if it differs, or a comment. Hits are enriched below; roughly 21% of the tested compounds scored in any of these assays. Unless noted, calls follow the shape of the dose curve; as a rule, active = well fitted curve in the direction sought with a large enough effect; inconclusive = small, poorly fitted or top-dose-only effect, or another doubt; inactive = no such curve, though single readings can be large; an effect the other way counts as inactive or inconclusive.

SMILES	Shiga toxin inh	Pf growth 48h	Cycloheximide cs	AMA1 RON2 block	HCV inh	Pf growth 96h
O=C(CCN1CCCCC1)Nc1ccc2c(c1)C(=O)c1ccc(NC(=O)CCN3CCCCC3)cc1C2=O	-14	/	-8	/	/	/
CC(=O)c1cccc(NC(=O)C(C)OC(=O)CCC2CCCCC2)c1 (stereo unspecified)	/	3%	/	15%	31%	2%
O=C(O)CCCN1C(=O)C(=O)/C(=C(/O)c2ccccc2)C1/C=C/c1ccccc1 (stereo unspecified)	25	21%	-3	5%	3%	64%
CCOC(=O)c1ccc(NC(=O)CN2CCN(C(=O)c3ccco3)CC2)cc1	-13	9.3µM*	-4	-12%	-6%	-3%
COCC1CCCN(C(=O)c2ccc3nc(Cc4cccc(Cl)c4)oc3c2)C1 (stereo unspecified)	89*	1%	42*	-3%	-16%	34%
COc1ccccc1-c1cnc(C(O)c2cccc(F)c2)[nH]1 (stereo unspecified)	/	/	/	-10%	/	/
Cc1nc(N)sc1N=Nc1ccc(F)cc1	62*	/	49*	72%	-7%	?
CN(N)C(=S)Nc1ccc(F)cc1	-6	1%	12	98%	-3%	4%
CCN(CC)CCOC(=O)c1ccc(N)cc1	5	16%	1	2%	10%	?
CCN1C(=O)[C@@H]2[C@@H](c3ccc(-c4ccc(C(C)=O)cc4)cc3)N3CCC[C@@]3(C(=O)OC)[C@@H]2C1=O	/	9.3µM*	/	-7%	-11%	?
COc1ccc(C2c3[nH]c4ccccc4c3CCN2C(=O)c2cn3ccccc3n2)c(F)c1 (stereo unspecified)	53*	15µM*	30*	-3%	-17%	?
O=C(c1ccccc1)c1ccc(C(=O)N2CCN(c3ccccc3O)CC2)cc1	/	/	/	-1%	/	/
O=C(/C=C/c1cccs1)NC(=S)NNC(=O)c1ccccc1O	-9	?	9	-70%	22µM*	18%
CCOC(=O)CCCc1ccc(/C(C)=N/NC(=S)NC)cc1	-12	-20%	-2	53%	-26%	0%
O=c1cc(-c2ccccc2F)oc2ccccc12	59*	349%	28*	17%	?	356%
COc1ccc(/C=C(\C#N)C(=O)C(C)(C)n2cncn2)cc1	-11	29%	-1	11%	2%	3.7µM*
Cc1cccc2nc3ccccc3nc12	46	422%	17*	-5%	4%	-28%
CCOC(=O)C(CC)Sc1nc2c(c(=O)[nH]c(=O)n2C)n1CCc1ccccc1 (stereo unspecified)	-19	10µM*	-2	-20%	-5%	12µM*
CN(CC(=O)Nc1cccc(F)c1)CC(=O)NC(c1ccccc1)c1ccccc1	/	12µM*	/	7%	-17%	?
CCc1ccc(NC(=O)C2C3C=CC(C4CC34)C2C(=O)O)cc1 (stereo unspecified)	19	56%	14*	3%	3%	70%
O=C1c2ccccc2C(=O)N1c1cccc(-c2csc(Nc3ccc4c(c3)OCO4)n2)c1	71*	18%	20*	/	-1%	10µM*
O=C(O)c1ccccc1NC(=S)NC(=O)c1cccc2ccccc12	10	5%	-3	42%	7%	5%
O=C(NNC(=O)c1cc2ccccc2cc1O)NC1CCCCC1	23	20%	12	124%	-2%	3%
CCN1C(=NCCc2cccs2)N[C@@H](c2cccs2)C(C(=O)OC)=C1C	-4	7.4µM*	-6	4%	3%	?
O=C(O)C1CCCCC1C(=O)NCc1ccc2c(c1)OCO2 (stereo unspecified)	-8	20%	0	-11%	-9%	?
SMILES	Shiga toxin inh	Pf growth 48h	Cycloheximide cs	AMA1 RON2 block	HCV inh	Pf growth 96h
CC(C)CNS(=O)(=O)c1ccc(Br)cc1N1CCC[C@@H]1CO	/	/	/	1%	-7%	/
COc1ccc(/C(N)=N/OC(=O)C2CCCCC2)cc1	136*	186%	43*	-5%	-1%	200%
CCOc1ccc(CCNC(=O)COn2nnc3ccc(S(=O)(=O)N4CCOCC4)cc32)cc1OCC	/	?	/	-5%	?	9.3µM*
COc1cc(NC(=O)c2ccccc2)c(C)cc1NC(=O)CC(CC(=O)O)c1ccccc1 (stereo unspecified)	-6	76%	-4	4%	19%	31%
Cc1[nH]c2ccccc2c1C(=O)/C=C/c1ccccc1Cl	81*	101%	40*	-9%	1%	?
Cc1ccc(Sc2ccc(C(=O)N3CCOCC3)cc2[N+](=O)[O-])cc1	-5	/	-3	-10%	-14%	-9%
Nc1ccccc1SCc1cn2ccccc2n1	55*	228%	68*	-6%	9%	179%
COc1ccc(C2c3[nH]c4ccccc4c3CCN2C(=O)c2ccccc2C(C)=O)c(F)c1 (stereo unspecified)	29*	?	18*	-20%	-26%	-18%
CCN(CC)CCNC1=CC(=O)OC12CCCCC2	-8	11%	-2	-3%	6%	15µM*
O=C(NC1CCCCC1)c1cc(C2CC2)nn1-c1ccccc1	/	?	/	-1%	-16%	-41%
O=c1cc(-c2ccccc2)oc2ccc(Cl)cc12	/	/	/	25%	-12%	/
CCN(CC)S(=O)(=O)c1ccc(NC(=O)CSc2nnc(-c3cccc(OC)c3)n2C)cc1	-1	10µM*	-1	-1%	-20%	?
CC(C)(C)c1ccc(S(=O)(=O)NCC(=O)N2CCCC2)cc1	/	6%	-4	0%	-8%	?
Cc1sc2ncnc(N3CCN(S(=O)(=O)c4ccc(C(C)(C)C)cc4)CC3)c2c1C	/	/	/	-4%	5.6µM*	/
CCCC(=O)Nc1cccc(NC(=O)c2ccc([N+](=O)[O-])cc2Cl)c1	2	-4%	0	0%	7.9µM*	-26%
Oc1oc(-c2ccc(Br)cc2)nc1C=Nc1ccc(Br)cn1	15	44%	-3	-17%	1%	61%
CC(C)(C)C(=O)COC(=O)c1cc(-c2cccnc2)nc2ccccc12	53	?	9	1%	-1%	?
Cc1cc(C)cc(N(CC(=O)NC2CCCCC2)C(=O)c2ccc(C)s2)c1	-6	-21%	11	8%	11µM*	26%
